# This is one part of a sample in which the strongest signals are shown more often than they occur.
# B1: Sebin2 (Coprinopsis cinerea), A8PE78 (protein)
# chain: MTTPFYAYCHNVQDDNTWRLGLVFANRSTADEWWRAISEATSSIPITKSITRVTPQYYTHDIRVWNMYNFFVDGNIKSISDKFRGRLFITLEYDRSGRGVSVFPPLHIVDHVSGNWYYIRSKTAPHLFWFYDETRNAIYASKEKRTRFKVSIRNPSPQTPKDAIMINSDDVVIHIKESLYVGVDSYLGHIIPTRAYRTFKFGELEGGAIAGIEVAENAEERCSSTFDGASLYFVGPDSSSPGEPWELV
# Experiments:
# Assay in all cases: glycan array binding signal (z-score within array); higher = stronger binding
# Conditions in all cases: glycan notation: IUPAC condensed, linker removed
# [1] = target: Fuc(a1-2)Gal(b1-3)GlcNAc(b1-2)Man(a1-3)[Fuc(a1-2)Gal(b1-3)GlcNAc(b1-2)Man(a1-6)]Man(b1-4)GlcNAc(b1-4)GlcNAc
# Procedure, shortened: (§1)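 Columns mapping to the same glycan were averaged after glycan names were converted to IUPAC-condensed notation. The data come from 3228 arrays in the Consortium for Functional Glycomics database, limited to those with an available protein sequence. Binding is reported as a within-array Z-score averaged across arrays of one protein sequence and across linkers.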
# [2] = target: Fuc(a1-2)Gal(b1-3)GlcNAc(b1-3)GalNAc
# Procedure, shortened: as §1
# [3] = target: Fuc(a1-2)Gal(b1-4)GlcNAc(b1-2)[Fuc(a1-2)Gal(b1-4)GlcNAc(b1-4)]Man(a1-3)[Fuc(a1-2)Gal(b1-4)GlcNAc(b1-2)Man(a1-6)]Man(b1-4)GlcNAc(b1-4)GlcNAc
# Procedure, shortened: as §1
# [4] = target: Fuc(a1-2)Gal(b1-4)GlcNAc(b1-3)Gal(b1-4)GlcNAc(b1-3)Gal(b1-4)GlcNAc
# Procedure, shortened: as §1
# [5] = target: Fuc(a1-2)[Gal(a1-3)]Gal(b1-4)GlcNAc(b1-3)[Fuc(a1-2)[Gal(a1-3)]Gal(b1-4)GlcNAc(b1-6)]GalNAc
# Procedure, shortened: as §1
# [6] = target: Fuc(a1-2)[Gal(a1-3)]Gal(b1-4)[Fuc(a1-3)]GlcNAc
# Procedure, shortened: as §1
# [7] = target: Fuc(a1-2)[GalNAc(a1-3)]Gal(b1-4)GlcNAc(b1-2)Man(a1-3)[Fuc(a1-2)[GalNAc(a1-3)]Gal(b1-4)GlcNAc(b1-2)Man(a1-6)]Man(b1-4)GlcNAc(b1-4)GlcNAc
# Procedure, shortened: as §1
# [8] = target: Fuc(a1-3)[Gal(b1-4)]Glc6S
# Procedure, shortened: as §1
# [9] = target: Fuc(a1-3)[Gal(b1-4)]GlcNAc(b1-3)GalNAc
# Procedure, shortened: as §1
# Fuc(a1-4)GlcNAc = target: Fuc(a1-4)GlcNAc
# Procedure, shortened: as §1
# Gal(a1-3)Gal(b1-3)GlcNAc = target: Gal(a1-3)Gal(b1-3)GlcNAc
# Procedure, shortened: as §1
# [10] = target: Gal(a1-3)Gal(b1-4)[Fuc(a1-3)]GlcNAc
# Procedure, shortened: as §1
# [11] = target: Gal(b1-3)GalNAc(a1-3)[Fuc(a1-2)]Gal(b1-4)GlcNAc
# Procedure, shortened: as §1
# [12] = target: Gal(b1-3)GlcNAc(b1-2)Man(a1-3)[GlcNAc(b1-4)][Gal(b1-3)GlcNAc(b1-2)Man(a1-6)]Man(b1-4)GlcNAc(b1-4)GlcNAc
# Procedure, shortened: as §1
# [13] = target: Gal(b1-3)GlcNAc(b1-2)[Gal(b1-3)GlcNAc(b1-6)]Man(a1-6)[Gal(b1-3)GlcNAc(b1-2)Man(a1-3)]Man(b1-4)GlcNAc(b1-4)GlcNAc
# Procedure, shortened: as §1
# [14] = target: Gal(b1-3)GlcNAc(b1-3)Gal(b1-3)GlcNAc
# Procedure, shortened: as §1
# [15] = target: Gal(b1-3)GlcNAc(b1-3)Gal(b1-4)GlcNAc(b1-3)Gal(b1-4)GlcNAc(b1-2)[Gal(b1-3)GlcNAc(b1-3)Gal(b1-4)GlcNAc(b1-3)Gal(b1-4)GlcNAc(b1-6)]Man(a1-6)[Gal(b1-3)GlcNAc(b1-3)Gal(b1-4)GlcNAc(b1-3)Gal(b1-4)GlcNAc(b1-2)Man(a1-3)]Man(b1-4)GlcNAc(b1-4)[Fuc(a1-6)]GlcNAc
# Procedure, shortened: as §1
# [16] = target: Gal(b1-4)GlcNAc(b1-2)Man(a1-3)[Gal(b1-4)GlcNAc(b1-2)Man(a1-6)]Man(b1-4)GlcNAc(b1-4)GlcNAc
# Procedure, shortened: as §1
# [17] = target: Gal(b1-4)GlcNAc(b1-3)Gal(b1-4)GlcNAc(b1-3)Gal(b1-4)GlcNAc(b1-2)Man(a1-3)[Gal(b1-4)GlcNAc(b1-3)Gal(b1-4)GlcNAc(b1-3)Gal(b1-4)GlcNAc(b1-2)Man(a1-6)]Man(b1-4)GlcNAc(b1-4)GlcNAc
# Procedure, shortened: as §1
# [18] = target: Gal(b1-4)GlcNAc(b1-3)Gal(b1-4)GlcNAc(b1-3)Gal(b1-4)GlcNAc(b1-3)Gal(b1-4)GlcNAc(b1-3)Gal(b1-4)GlcNAc(b1-2)[Gal(b1-4)GlcNAc(b1-3)Gal(b1-4)GlcNAc(b1-3)Gal(b1-4)GlcNAc(b1-3)Gal(b1-4)GlcNAc(b1-3)Gal(b1-4)GlcNAc(b1-6)]Man(a1-6)[Gal(b1-4)GlcNAc(b1-3)Gal(b1-4)GlcNAc(b1-3)Gal(b1-4)GlcNAc(b1-3)Gal(b1-4)GlcNAc(b1-3)Gal(b1-4)GlcNAc(b1-2)Man(a1-3)]Man(b1-4)GlcNAc(b1-4)[Fuc(a1-6)]GlcNAc
# Procedure, shortened: as §1
# Gal3S(b1-4)Glc6S = target: Gal3S(b1-4)Glc6S
# Procedure, shortened: as §1
# Gal6S(b1-4)Glc = target: Gal6S(b1-4)Glc
# Procedure, shortened: as §1
# Gal6S(b1-4)GlcNAc = target: Gal6S(b1-4)GlcNAc
# Procedure, shortened: as §1
# [19] = target: GalNAc(b1-3)Gal(a1-4)Gal(b1-4)GlcNAc
# Procedure, shortened: as §1
# GalNAc(b1-3)GalNAc = target: GalNAc(b1-3)GalNAc
# Procedure, shortened: as §1
# [20] = target: GalNAc(b1-4)GlcNAc(b1-2)Man(a1-3)[GalNAc(b1-4)GlcNAc(b1-2)Man(a1-6)]Man(b1-4)GlcNAc(b1-4)GlcNAc
# Procedure, shortened: as §1
# GalNAc3S(b1-4)GlcNAc3S = target: GalNAc3S(b1-4)GlcNAc3S
# Procedure, shortened: as §1
# GlcA(b1-6)Gal = target: GlcA(b1-6)Gal
# Procedure, shortened: as §1
# [21] = target: GlcA3S(b1-3)Gal(b1-4)GlcNAc(b1-3)Gal(b1-4)Glc
# Procedure, shortened: as §1
# [22] = target: GlcNAc(b1-2)Man(a1-3)[GlcNAc(b1-2)Man(a1-6)]Man(b1-4)GlcNAc(b1-4)[Fuc(a1-6)]GlcNAc
# Procedure, shortened: as §1
# [23] = target: GlcNAc(b1-2)[GlcNAc(b1-4)]Man(a1-3)[GlcNAc(b1-4)][GlcNAc(b1-2)Man(a1-6)]Man(b1-4)GlcNAc(b1-4)GlcNAc
# Procedure, shortened: as §1
# GlcNAc(b1-3)Gal(b1-4)Glc = target: GlcNAc(b1-3)Gal(b1-4)Glc
# Procedure, shortened: as §1
# [24] = target: GlcNAc(b1-3)Gal(b1-4)GlcNAc(b1-6)[Gal(b1-3)]GalNAc
# Procedure, shortened: as §1
# [25] = target: GlcNAc(b1-4)GlcNAc(b1-4)GlcNAc(b1-4)GlcNAc(b1-4)GlcNAc(b1-4)GlcNAc
# Procedure, shortened: as §1
# Man(b1-4)GlcNAc = target: Man(b1-4)GlcNAc
# Procedure, shortened: as §1
# [26] = target: Neu5Ac(a2-3)Gal(b1-3)GalNAc
# Procedure, shortened: as §1
# Neu5Ac(a2-3)Gal(b1-4)Glc = target: Neu5Ac(a2-3)Gal(b1-4)Glc
# Procedure, shortened: as §1
# [27] = target: Neu5Ac(a2-3)Gal(b1-4)GlcNAc(b1-3)Gal(b1-3)GlcNAc
# Procedure, shortened: as §1
# [28] = target: Neu5Ac(a2-3)Gal(b1-4)[Fuc(a1-3)]GlcNAc
# Procedure, shortened: as §1
# [29] = target: Neu5Ac(a2-6)Gal(b1-4)GlcNAc(b1-3)Gal(b1-4)GlcNAc(b1-2)Man(a1-3)[Neu5Ac(a2-6)Gal(b1-4)GlcNAc(b1-3)Gal(b1-4)GlcNAc(b1-2)Man(a1-6)]GalNAc
# Procedure, shortened: as §1
# [30] = target: Neu5Ac(a2-8)Neu5Ac(a2-8)Neu5Ac
# Procedure, shortened: as §1
# [31] = target: Neu5Ac(a2-8)Neu5Gc(a2-3)Gal(b1-4)GlcNAc
# Procedure, shortened: as §1
# Neu5Gc(a2-6)GalNAc = target: Neu5Gc(a2-6)GalNAc
# Procedure, shortened: as §1
binder,measurement,setting,value
B1,glycan array binding signal (z-score),[1],0.911
same,glycan array binding signal (z-score),[2],-0.146
same,glycan array binding signal (z-score),[3],0.019
same,glycan array binding signal (z-score),[4],-0.116
same,glycan array binding signal (z-score),[5],4.59
same,glycan array binding signal (z-score),[6],-0.033
same,glycan array binding signal (z-score),[7],0.273
same,glycan array binding signal (z-score),[8],1.49
same,glycan array binding signal (z-score),[9],0.281
same,glycan array binding signal (z-score),Fuc(a1-4)GlcNAc,4.58
same,glycan array binding signal (z-score),Gal(a1-3)Gal(b1-3)GlcNAc,1.62
same,glycan array binding signal (z-score),[10],-0.524
same,glycan array binding signal (z-score),[11],-0.521
same,glycan array binding signal (z-score),[12],-0.222
same,glycan array binding signal (z-score),[13],1.02
same,glycan array binding signal (z-score),[14],-0.397
same,glycan array binding signal (z-score),[15],0.29
same,glycan array binding signal (z-score),[16],0.112
same,glycan array binding signal (z-score),[17],-0.131
same,glycan array binding signal (z-score),[18],0.421
same,glycan array binding signal (z-score),Gal3S(b1-4)Glc6S,0.515
same,glycan array binding signal (z-score),Gal6S(b1-4)Glc,-0.355
same,glycan array binding signal (z-score),Gal6S(b1-4)GlcNAc,-0.138
same,glycan array binding signal (z-score),[19],-0.059
same,glycan array binding signal (z-score),GalNAc(b1-3)GalNAc,-0.129
same,glycan array binding signal (z-score),[20],-0.25
same,glycan array binding signal (z-score),GalNAc3S(b1-4)GlcNAc3S,0.462
same,glycan array binding signal (z-score),GlcA(b1-6)Gal,1.12
same,glycan array binding signal (z-score),[21],1.64
same,glycan array binding signal (z-score),[22],-0.213
same,glycan array binding signal (z-score),[23],2.76
same,glycan array binding signal (z-score),GlcNAc(b1-3)Gal(b1-4)Glc,-0.04
same,glycan array binding signal (z-score),[24],-0.253
same,glycan array binding signal (z-score),[25],-0.328
same,glycan array binding signal (z-score),Man(b1-4)GlcNAc,-0.209
same,glycan array binding signal (z-score),[26],6.35
same,glycan array binding signal (z-score),Neu5Ac(a2-3)Gal(b1-4)Glc,8.35
same,glycan array binding signal (z-score),[27],0.2
same,glycan array binding signal (z-score),[28],-0.437
same,glycan array binding signal (z-score),[29],-0.35
same,glycan array binding signal (z-score),[30],0.72
same,glycan array binding signal (z-score),[31],-0.304
same,glycan array binding signal (z-score),Neu5Gc(a2-6)GalNAc,-0.242

# — the supplement of paper PMC8728848
